Assay results reported in PubChem BioAssay (NCATS).
Inconclusive results are not listed. Where a call stands in place of a potency, no number is given. The source made the active and inactive calls. Unless noted, calls follow the shape of the full dose curve. Peptide text beside a SMILES is read from it.

Assays:
[1] = qHTS for Inhibitors of the Functional Ribonucleoprotein Complex (vRNP) of Lassa (LASV) Arenavirus: LASV Primary Screen - GLuc reporter signal (AID 1347082; calls by dose curve; tested in HEK293 reporter line; also: nearly all actives have a fitted effect of over 60% in size); settings: LASV minigenome vRNP, Gaussia luciferase reporter; series mostly up to 57.5 µM
[2] = qHTS for Inhibitors of the Functional Ribonucleoprotein Complex (vRNP) of Lassa (LASV) Arenavirus: Viability assay - alamar blue signal for LASV Primary Screen (AID 1347083; calls by dose curve; tested in HEK293 reporter line; also: nearly all actives have a fitted effect of over 80% in size); settings: cell viability, alamar blue fluorescence (LASV minigenome counter-screen); series mostly up to 57.5 µM
[3] = qHTS for Inhibitors of the Functional Ribonucleoprotein Complex (vRNP) of Lymphocytic Choriomeningitis Arenaviruses (LCMV): Viability assay - alamar blue signal for LCMV Primary Screen (AID 1347085; calls by dose curve; tested in HEK293 reporter line; also: nearly all actives have a fitted effect of over 80% in size); settings: alamar blue viability counter-screen, LCMV vRNP screen cells; series mostly up to 57.5 µM
[4] = target: Nucleoprotein (Lymphocytic choriomeningitis virus (strain Armstrong)) (UniProt P09992); experiment: qHTS for Inhibitors of the Functional Ribonucleoprotein Complex (vRNP) of Lymphocytic Choriomeningitis Arenaviruses (LCMV): LCMV Primary Screen - GLuc reporter signal (AID 1347086); settings: LCMV minigenome vRNP cell assay, Gaussia luciferase reporter; series mostly up to 57.5 µM; also: nearly all actives have a fitted effect of over 70% in size; also: potency is read from the fitted curve at half-maximal effect
Nucleoprotein (Lymphocytic choriomeningitis virus (strain Armstrong)), sequence (P09992 whole entry, looked up): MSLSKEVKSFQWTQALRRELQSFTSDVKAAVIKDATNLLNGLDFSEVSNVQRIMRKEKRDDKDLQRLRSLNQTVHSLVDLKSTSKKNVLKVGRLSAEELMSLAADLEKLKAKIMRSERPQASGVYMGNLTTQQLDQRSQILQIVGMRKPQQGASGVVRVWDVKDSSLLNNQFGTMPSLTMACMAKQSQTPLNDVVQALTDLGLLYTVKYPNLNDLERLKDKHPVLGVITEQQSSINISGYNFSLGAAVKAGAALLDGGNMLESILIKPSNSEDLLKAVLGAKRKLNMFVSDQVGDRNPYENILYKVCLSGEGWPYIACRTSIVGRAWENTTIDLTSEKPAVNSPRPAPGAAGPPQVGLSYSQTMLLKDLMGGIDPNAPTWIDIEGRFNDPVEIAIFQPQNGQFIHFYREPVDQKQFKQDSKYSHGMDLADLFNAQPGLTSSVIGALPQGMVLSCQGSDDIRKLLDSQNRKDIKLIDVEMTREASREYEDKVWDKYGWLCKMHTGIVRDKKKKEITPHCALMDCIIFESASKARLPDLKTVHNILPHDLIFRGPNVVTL

Row | SMILES | Potency [1] | Potency [2] | Potency [3] | Potency [4]
1 | O=C(CCNNC(=O)c1ccncc1)NCc1ccccc1 | inactive | inactive | inactive | inactive
2 | CC(=O)N[C@@H](CO)C(=O)N[C@@H](CC(=O)O)C(=O)N[C@@H](CCCCN)C(=O)N1CCC[C@H]1C(=O)O (Ac-SDKP-OH) | inactive | inactive | inactive | inactive
3 | NC(N)=NCCC[C@H](N)C(=O)O | inactive | inactive | inactive | inactive
4 | CC(C)=CCOc1ccc(/C=C/C(=O)c2ccc(OCC=C(C)C)cc2OCC(=O)O)cc1 | inactive | inactive | inactive | inactive
5 | CC(C)(C)c1ccc(C(O)CCCN2CCC(C(O)(c3ccccc3)c3ccccc3)CC2)cc1 (stereo unspecified) | inactive | inactive | inactive | inactive
6 | CCN(CC)C(=O)C1CN2CCc3cc(OC)c(OC)cc3C2CC1OC(C)=O (stereo unspecified) | inactive | inactive | inactive | inactive
7 | Cc1c(-c2ccccc2)oc2c(C(=O)OCCN3CCCCC3)cccc2c1=O | inactive | inactive | inactive | inactive
8 | CCC(C(=O)OCCOCCN(CC)CC)c1ccccc1 (stereo unspecified) | inactive | inactive | inactive | inactive
9 | CCCCN1CCCC1C(=O)Nc1c(C)cc(C)cc1C (stereo unspecified) | inactive | inactive | inactive | inactive
10 | OCC(CO)N[C@H]1C[C@](O)(CO)[C@@H](O)[C@H](O)[C@H]1O | inactive | inactive | inactive | inactive
11 | Cc1cccc(N(C)C(=S)Oc2ccc3ccccc3c2)c1 | inactive | inactive | inactive | inactive
12 | CN(C(=O)CN(CCO)CC(=O)N(C)C(C)(C)Cc1ccccc1)C(C)(C)Cc1ccccc1 | inactive | inactive | inactive | inactive
13 | NS(=O)(=O)c1cc(C(=O)O)c(NCc2ccco2)cc1Cl | inactive | inactive | inactive | inactive
14 | C=CCCCCCCCCC(=O)O | inactive | inactive | inactive | inactive
15 | CC(C)(C)c1nnc(NS(=O)(=O)c2ccc(N)cc2)s1 | inactive | inactive | inactive | inactive
16 | CCN(CC)CC(=O)Nc1c(C)cccc1C | inactive | inactive | inactive | inactive
17 | C[N+](C)(C)CCCCCCCCCC[N+](C)(C)C | inactive | inactive | inactive | inactive

Row | SMILES | Potency [1] | Potency [2] | Potency [3] | Potency [4]
18 | CCCCN(CCCC)C(C(N)=O)c1ccc(OC)cc1 (stereo unspecified) | inactive | inactive | inactive | inactive
19 | CC[C@H](NC(C)C)[C@H](O)c1ccc(O)c2[nH]c(=O)ccc12 | inactive | inactive | inactive | inactive
20 | CC1(C)O[C@@H]2C[C@H]3[C@@H]4C[C@H](F)C5=CC(=O)C=C[C@]5(C)[C@H]4[C@@H](O)C[C@]3(C)[C@]2(C(=O)CO)O1 | inactive | inactive | inactive | inactive
21 | Cc1nnc(C(=O)NC(C)(C)c2nc(C(=O)NCc3ccc(F)cc3)c(O)c(=O)n2C)o1 | inactive | inactive | inactive | inactive
22 | C/C=C/c1ccc(O)c(OC)c1 | inactive | inactive | inactive | inactive
23 | CCN(CC)CCSC(=O)C(c1ccccc1)c1ccccc1 | inactive | inactive | inactive | inactive
24 | COc1ccccc1OC(=O)Oc1ccccc1OC | inactive | inactive | inactive | inactive
25 | CCCCN1CCCC[C@H]1C(=O)Nc1c(C)cccc1C | inactive | inactive | inactive | inactive
26 | CN(C)CCCN1c2ccccc2Sc2ccccc21 | inactive | inactive | inactive | inactive
27 | CN1CCCN=C1/C=C/c1cccs1 | inactive | inactive | inactive | inactive
28 | CN(Cc1ccc(C(C)(C)C)cc1)Cc1cccc2ccccc12 | inactive | inactive | inactive | inactive
29 | C[C@]12CC[C@@H]3c4ccc(O)cc4CC[C@H]3[C@@H]1CC[C@@H]2OC(=O)CCC1CCCC1 | inactive | inactive | inactive | inactive
30 | OC1C(O)C(O)C(O)C(O)C1O (stereo unspecified) | inactive | inactive | inactive | inactive
31 | CCCCCCCC/C=C\CCCCCCCCN | inactive | inactive | inactive | inactive
32 | CCC(=O)O[C@]1(C(=O)SCF)[C@H](C)C[C@H]2[C@@H]3C[C@H](F)C4=CC(=O)C=C[C@]4(C)[C@@]3(F)[C@@H](O)C[C@@]21C | inactive | inactive | inactive | 17.2 µM (active)
33 | NC(=O)CCCCC1CCSS1 (stereo unspecified) | inactive | inactive | inactive | inactive
34 | O=C(Nc1ccccc1)OCC(CN1CCCCC1)OC(=O)Nc1ccccc1 (stereo unspecified) | inactive | inactive | inactive | inactive
